Values joined by “and” are separate entries in the source; they are usually repeats but may differ in a detail not shown here. Equal values may be shown once. Where a structure was tested more than once in an assay, its records may differ in their call. Active and inactive are the calls of the source. How the source made its calls: active means hit-call score of the fitted dose curve at least 0.9, where 1 is the maximum; inactive means score below 0.9.

The values below come from PubChem BioAssay (EPA / NIEHS).

Read-out in assay [1]: CFLAR gene, CFLAR (gene 8837)
The experiment in a line: LTEA_HepaRG_CFLAR: Life Technologies and Expression Analysis (LTEA) Assay for CFLAR gene using HepaRG (AID 2283455). The conditions noted are these: mRNA level, 48 h; actives raise or lower the signal. Summed up:
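Gain- or loss-of-signal changes in CFLAR transcript were fitted bidirectionally relative to 0.5% DMSO. Cells (HepaRG, duplicate wells) were dosed for 48 h across eight half-log concentrations topping at 100 uM; quantitation by TaqMan qRT-PCR.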

Read-out in assay [2]: Forkhead box O1 (FOXO1), FOXO1 (gene 2308)
The experiment in a line: LTEA_HepaRG_FOXO1: Life Technologies and Expression Analysis (LTEA) Assay for Forkhead box O1 (FOXO1) using HepaRG (AID 2283456). The settings on record: mRNA level, 48 h; actives raise or lower the signal. Summed up: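 Using one lot of HepaRG hepatic cells kept in 0.5% DMSO, the team applied test chemicals in duplicate, half-log dilutions from 100 uM, for 48 h. Expression, normalised to ACTB/GAPDH/POLR2A, was compared with vehicle in either direction.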

Assay [3] is described as follows: CEETOX_H295R_TESTO: CeeTox H295R High-throughput Steroidogenesis Assay for Testosterone (TESTO) (AID 2283457).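 On AC50: cells exposed to chemicals for 48 h before medium collection.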 The conditions noted are these: actives raise or lower the signal. Summed up: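 Readout: testosterone quantified by HPLC-MS/MS (C18, ESI positive) after MTBE liquid-liquid extraction of culture medium. Cells were H295R, 48 h chemical exposure per OECD 456 with modifications. Gain or loss of signal fitted relative to DMSO.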

Read-out in assay [4]: growth arrest and DNA damage 45 (GADD45A), GADD45A (gene 1647)
The experiment in a line: LTEA_HepaRG_GADD45A: Life Technologies and Expression Analysis (LTEA) Assay for growth arrest and DNA damage 45 (GADD45A) using HepaRG (AID 2283458). The conditions noted are these: mRNA level, 48 h; actives raise or lower the signal. Summed up:
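HepaRG, 48 h exposure, 8 conc. (top 100 uM, half-log steps), 0.5% DMSO vehicle, duplicates. Read-out: qRT-PCR mRNA level, housekeeping-normalized (ACTB/GAPDH/POLR2A). Curves fit bidirectionally vs DMSO baseline.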

Read-out in assay [5]: Forkhead box O3 (FOXO3), FOXO3 (gene 2309)
The experiment in a line: LTEA_HepaRG_FOXO3: Life Technologies and Expression Analysis (LTEA) Assay for Forkhead box O3 (FOXO3) using HepaRG (AID 2283459). The conditions noted are these: mRNA level, 48 h; actives raise or lower the signal. The procedure, abridged:
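Gene-expression endpoint: FOXO3 transcript level by qRT-PCR in HepaRG cultures treated 48 h with chemicals up to 100 uM (half-log, 0.5% DMSO vehicle).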

Read-out in assay [6]: ABC Transporter (ABCB1), ABCB1 (gene 5243)
The experiment in a line: LTEA_HepaRG_ABCB1: Life Technologies and Expression Analysis (LTEA) Assay for ABC Transporter (ABCB1) using HepaRG (AID 2283460). The conditions noted are these: mRNA level, 48 h; actives raise or lower the signal. Summed up:
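Human liver HepaRG line treated 48 h with up to 100 uM compound (eight half-log points, 0.5% DMSO); ABCB1 mRNA change fitted bidirectionally against DMSO controls.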

Read-out in assay [7]: ABC Transporter (ABCC3), ABCC3 (gene 8714)
The experiment in a line: LTEA_HepaRG_ABCC3: Life Technologies and Expression Analysis (LTEA) Assay for ABC Transporter (ABCC3) using HepaRG (AID 2283462). The settings on record: mRNA level, 48 h; actives raise or lower the signal. Summed up:
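qRT-PCR read-out of ABCC3 transcript, normalized to three housekeeping genes (ACTB, GAPDH, POLR2A), after 48 h chemical exposure of human HepaRG cells. Eight half-log concentrations, highest 100 uM, in 0.5% DMSO; gain or loss fitted relative to DMSO baseline.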

Read-out in assay [8]: ABC Transporter (ABCB11), ABCB11 (gene 8647)
Kind of assay: LTEA_HepaRG_ABCB11: Life Technologies and Expression Analysis (LTEA) Assay for ABC Transporter (ABCB11) using HepaRG (AID 2283463). The settings on record: mRNA level, 48 h; actives raise or lower the signal. The procedure, abridged: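 Using HepaRG cultures held in 0.5% DMSO, chemicals were tested at half-log dilutions from 100 uM for 48 h. Induction or suppression of ABCB11 mRNA, normalized to ACTB, GAPDH and POLR2A, was fitted bidirectionally against vehicle.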

Read-out in assay [9]: Cytochrome P450 (CYP1A1), CYP1A1 (gene 1543)
Kind of assay: LTEA_HepaRG_CYP1A1: Life Technologies and Expression Analysis (LTEA) Assay for Cytochrome P450 (CYP1A1) using HepaRG (AID 2283454). The settings on record: mRNA level, 48 h; actives raise or lower the signal. Summed up: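 qRT-PCR read-out: CYP1A1 transcript normalized to three housekeeping genes, fitted bidirectionally against 0.5% DMSO vehicle baseline. Human HepaRG cells, 48 h chemical exposure, 8-point half-log series topping at 100 uM.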

Read-out in assay [10]: growth arrest and DNA damage 45 (GADD45B), GADD45B (gene 4616)
The experiment in a line: LTEA_HepaRG_GADD45B: Life Technologies and Expression Analysis (LTEA) Assay for growth arrest and DNA damage 45 (GADD45B) using HepaRG (AID 2283461). The settings on record: mRNA level, 48 h; actives raise or lower the signal. The procedure, abridged: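 qRT-PCR read-out (Fluidigm TaqMan, housekeeping-normalized) of mRNA change in human HepaRG cells after 48 h chemical exposure; 8-point curve, top 100 uM, half-log steps, 0.5% DMSO vehicle; gain or loss fitted relative to DMSO baseline.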

For the compound `CSC(=O)c1cccc2nnsc12`, the compound was called inactive in assay [1], in assay [2], in assay [3], in [4], in assay [5] and in [6]. Moreover, the compound was called inactive in [7] and in [8].

Consider `CCN(Cc1c(F)cccc1Cl)c1c([N+](=O)[O-])cc(C(F)(F)F)cc1[N+](=O)[O-]`, for which the concentration at half-maximal activity (AC50) (as a rule, the midpoint of the concentration-response curve, whichever way the signal moves) in assay [9] is 14.8 µM (active); in [10] it was 50 µM (active). Further, the compound was called inactive in assay [1], in assay [4], in [5], in assay [6], in assay [7] and in assay [8].

Turning to `C[C@]12C[C@H](O)[C@H]3[C@@H](CCC4=CC(=O)CC[C@@]43C)[C@@H]1CC[C@@H]2C(=O)CO`, the AC50 in assay [9] is 50 µM (active); in assay [6] it was 70 µM (active). The call in assay [1], in [2], in assay [4], in assay [5], in assay [7] and in [8] was inactive.

For `Oc1ccc(C(c2ccc(O)cc2)C(Cl)(Cl)Cl)cc1`, the call in assay [1], in assay [6] and in assay [7] was inactive. Also, the values for the AC50 in assay [2], in [4] and in assay [5] were 93.2 µM (active), 90.9 µM (active) and 82.9 µM (active), respectively.

Consider `CCCCCCC(C)OC(=O)COc1nc(F)c(Cl)c(N)c1Cl` (stereo unspecified), for which the result in assay [1], in [2], in assay [4], in assay [5], in [6] and in assay [7] was inactive. Further, the result in assay [8] was inactive.

`CC(=O)S[C@@H]1CC2=CC(=O)CC[C@]2(C)[C@H]2CC[C@@]3(C)[C@@H](CC[C@@]34CCC(=O)O4)[C@H]12`: the compound was called inactive in assay [9], in assay [1], in assay [4], in assay [5], in [6] and in assay [7]. Further, the values for the AC50 in assay [3] and in assay [8] were 0.828 µM (active) and 67 µM (active), respectively.

Consider `COc1c(Cl)ccc(Cl)c1C(=O)O`, for which the call in assay [9], in assay [1], in [4], in assay [5], in [6] and in assay [7] was inactive. For the same compound, the compound was called inactive in assay [8].

`CN(C)C(=O)Nc1ccc(Cl)c(Cl)c1`: the AC50 in assay [9] was 27 µM (active); in assay [3] it was 28.1 µM (active); in assay [5], 22.2 µM (active); in [8] it was 50 µM (active). In addition, the result in [1], in assay [4], in assay [6] and in assay [7] was inactive.

Take `CCCCOC(=O)[C@@H](C)Oc1ccc(Oc2ccc(C(F)(F)F)cn2)cc1`: the AC50 in [9] was 50.2 µM (active); in [8], 20.6 µM (active). Further, the result in [1], in assay [4], in [5], in assay [6], in assay [10] and in assay [7] was inactive.

Regarding `OB(O)O`, the compound was classed as inactive in [1], in assay [2], in [4], in assay [5], in [6] and in assay [7]. Also, the compound was called inactive in assay [8].

On to `CCCCC(CC)COC(=O)c1ccccc1C(=O)O` (stereo unspecified), for which the AC50 in assay [9] is 77.2 µM (active); in assay [6] it was 74.9 µM (active); in [8] it was 41.9 µM (active). Also, the result in [1], in assay [4], in [5] and in assay [7] was inactive.

For `C#C[C@]1(O)CC[C@H]2[C@@H]3CCC4=CC(=O)CC[C@@H]4[C@H]3CC[C@@]21CC`, the result in assay [1], in [2], in assay [4], in assay [5] and in assay [7] was inactive. Further, the AC50 in assay [6] was 0.156 µM (active); in [8], 0.0365 µM (active).

Consider `CCCN(CCC)C(=O)SCC`, for which the compound was classed as inactive in [1], in assay [2], in assay [3], in assay [4], in [5] and in [6]. The call in assay [7] and in assay [8] was inactive.

For the compound `CC(C)(C)[C@@H](O)[C@@H](Cc1ccc(Cl)cc1)n1cncn1`, the compound was classed as inactive in [1], in assay [2], in assay [4], in assay [5], in assay [7] and in [8]. In addition, the AC50 in assay [6] was 8.74 µM (active).

Regarding `CC(C)CCCCCCc1ccc(O)cc1`, the AC50 in assay [9] is 50 µM (active). Also, the compound was called inactive in assay [1], in assay [4], in [5], in assay [6], in assay [7] and in assay [8].

On to `O=C(c1ccccc1)C1CCCCC1`, for which the call in assay [9], in [1], in [4], in assay [5], in assay [6] and in assay [7] was inactive. In addition, the compound was classed as inactive in [8].

In the case of `C=CCOC(Cn1ccnc1)c1ccc(Cl)cc1Cl` (stereo unspecified), the AC50 in assay [1] is 79.2 µM (active); in assay [2], 78.1 µM (active); in assay [4], 59.1 µM (active); in assay [10], 91.3 µM (active); in assay [7] it was 35.5 µM (active). Moreover, the call in assay [5] and in assay [6] was inactive.

Consider `S=C(S)NCCNC(=S)S.[Mn+2].[S-]C([S-])=NCCN=C([S-])[S-].[Zn+2]`, for which the AC50 in assay [9] was 116 nM (active) and 122 nM (active); in assay [1], 1.31 µM (active) and 1.18 µM (active) and 1.48 µM (active); in assay [4], 3.61 µM (active) and 2.03 µM (active); in assay [5] it was 1.62 µM (active) and 1.21 µM (active); in assay [6], 881 nM (active) and 993 nM (active) and 732 nM (active); in assay [10] it was 3.12 µM (active) and 2.14 µM (active) and 4.41 µM (active). Further, the AC50 in assay [7] is 717 nM (active) and 898 nM (active) and 1.03 µM (active); in assay [8], 695 nM (active) and 718 nM (active) and 693 nM (active). The compound was called inactive in assay [4] and in assay [5].

In the case of `COC(=O)c1ccc(I)cc1S(=O)(=O)NC(=O)Nc1nc(C)nc(OC)n1`, in assay [9], the AC50 is 62.4 µM (active). Moreover, the outcome in assay [1], in assay [4], in [5], in assay [6], in [10] and in assay [7] was inactive. The call in assay [8] was inactive.

Regarding `O=C(Nc1ccc([N+](=O)[O-])cc1Cl)c1cc(Cl)ccc1O`, the AC50 in [1] was 2.33 µM (active); in assay [2], 3.33 µM (active); in assay [4], 4.29 µM (active); in assay [6], 2.25 µM (active); in [7], 3.52 µM (active); in assay [8] it was 3.37 µM (active). Besides, the compound was classed as inactive in [5].

Consider `CCCOC(=O)c1ccc(C(=O)OCCC)nc1`, for which the half-maximal activity concentration (AC50) in [9] was 24.8 µM (active). In addition, the compound was classed as inactive in assay [1], in [2], in [4], in [5], in assay [6] and in assay [7]. For the same compound, the call in assay [8] was inactive.

On to `CCOC(=O)NCCOc1ccc(Oc2ccccc2)cc1`, for which the compound was classed as inactive in assay [1], in assay [5], in [10] and in [7]. The AC50 in assay [2] is 88.5 µM (active); in assay [4], 79.5 µM (active); in assay [6], 84.4 µM (active); in assay [8], 71.2 µM (active).

Take `CCCCOCCOCCOCc1cc2c(cc1CCC)OCO2`: the figures for the half-maximal activity concentration (AC50) in assay [9] and in [6] were 12.9 µM (active) and 4.01 µM (active), respectively. Further, the outcome in [1], in [3], in assay [4], in assay [5], in [7] and in [8] was inactive.

For `O=C(c1ccc(O)cc1O)c1ccc(O)cc1O`, the result in assay [1], in assay [2], in assay [4], in assay [5], in assay [6] and in [7] was inactive. Further, in assay [8], the compound was classed as inactive.
